Experimental data taken from PubChem BioAssay (EPA / NIEHS).
The source made the active and inactive calls. How the source made its calls: active means hit-call score of the fitted dose curve at least 0.9, where 1 is the maximum; inactive means score below 0.9.

Columns and labels:
Conditions in all cases: mRNA level, 48 h; actives raise or lower the signal
CYP3A5 (gene 1577) = test: LTEA_HepaRG_CYP3A5: Life Technologies and Expression Analysis (LTEA) Assay for CYP3A5 using HepaRG (AID 2283493)
Method in brief: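 Readout was CYP3A5 mRNA by qRT-PCR. HepaRG cultures were exposed for 48 h in serum-free induction medium to chemicals at up to 100 uM, and responses were fitted in both directions relative to DMSO vehicle.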

[1] = read-out: Fatty Acid-Binding Protein 1 (FABP1), FABP1 (gene 2168); test: LTEA_HepaRG_FABP1: Life Technologies and Expression Analysis (LTEA) Assay for Fatty Acid-Binding Protein 1 (FABP1) using HepaRG (AID 2283494)
Method in brief: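 FABP1 expression by TaqMan qRT-PCR, normalised to three housekeeping genes, in HepaRG cells after 48 h chemical treatment. Eight-point half-log series topping at 100 uM in 0.5% DMSO, duplicates; gain or loss fitted relative to vehicle.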

[2] = read-out: Cytochrome P450 4A22 (Homo sapiens) (UniProt Q5TCH4); test: LTEA_HepaRG_CYP4A22: Life Technologies and Expression Analysis (LTEA) Assay for Cytochrome P450 4A22 (CYP4A22) using HepaRG (AID 2283495)
Method in brief: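 HepaRG, 48 h post-plating -> serum-free induction medium; dosed 48 h, duplicate, 8 conc. (100 uM top, half-log), 0.5% DMSO. Readout: CYP4A22 mRNA by qRT-PCR, ACTB/GAPDH/POLR2A normalization; gain/loss fit relative to DMSO.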

[3] = read-out: Cytochrome P450 7A1 (Homo sapiens) (UniProt P22680); test: LTEA_HepaRG_CYP7A1: Life Technologies and Expression Analysis (LTEA) Assay for Cytochrome P450 7A1 (CYP7A1) using HepaRG (AID 2283496)
Method in brief: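 Using 0.5% DMSO as vehicle and baseline, chemicals were tested in duplicate over an 8-point range from 100 uM on HepaRG cells for 48 h; qRT-PCR signals were normalised to ACTB, GAPDH and POLR2A.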

[4] = read-out: Glutathione S-Transferase (GSTA2), GSTA2 (gene 2939); test: LTEA_HepaRG_GSTA2: Life Technologies and Expression Analysis (LTEA) Assay for Glutathione S-Transferase (GSTA2) using HepaRG (AID 2283497)
Method in brief: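 GSTA2 transcript levels came from Fluidigm TaqMan qRT-PCR normalized to three housekeeping genes, fitted in both directions against DMSO. HepaRG cultures received chemicals for 48 h in serum-free induction medium (0.5% DMSO), 8 half-log concentrations up to 100 uM, duplicate.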

[5] = read-out: Glutamate-cysteine ligase catalytic (GCLC), GCLC (gene 2729); test: LTEA_HepaRG_GCLC: Life Technologies and Expression Analysis (LTEA) Assay for Glutamate-cysteine ligase catalytic (GCLC) using HepaRG (AID 2283498)
Method in brief: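 Expression by TaqMan qRT-PCR, normalized to three housekeeping genes (ACTB, GAPDH, POLR2A), with up- or down-regulation fitted against DMSO. HepaRG cells dosed in duplicate for 48 h with 8 half-log concentrations up to 100 uM, vehicle 0.5% DMSO.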

[6] = read-out: growth arrest and DNA damage 45 (GADD45G), GADD45G (gene 10912); test: LTEA_HepaRG_GADD45G: Life Technologies and Expression Analysis (LTEA) Assay for growth arrest and DNA damage 45 (GADD45G) using HepaRG (AID 2283499)
Method in brief: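 HepaRG, 48 h exposure, top 100 uM, half-log 8-point series, 0.5% DMSO vehicle, duplicates. Readout: GADD45G transcript by qRT-PCR (Fluidigm array), housekeeping-normalised (ACTB/GAPDH/POLR2A). Bidirectional curve fit vs DMSO baseline.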

[7] = read-out: Glutathione S-transferase M3 (GSTM3), GSTM3 (gene 2947); test: LTEA_HepaRG_GSTM3: Life Technologies and Expression Analysis (LTEA) Assay for Glutathione S-transferase M3 (GSTM3) using HepaRG (AID 2283501)
Method in brief: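 qRT-PCR read-out of GSTM3 transcript, normalized to three housekeeping genes, from human HepaRG cells after 48 h chemical exposure. Eight-point half-log series, top 100 uM, 0.5% DMSO vehicle; gain or loss fitted relative to DMSO baseline.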

[8] = read-out: Heat shock 70 kDa protein 1 (HSPA1A), gene 3303; test: LTEA_HepaRG_HSPA1A: Life Technologies and Expression Analysis (LTEA) Assay for Heat shock 70 kDa protein 1 (HSPA1A) using HepaRG (AID 2283502)
Method in brief: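 An oxidative-stress marker readout: HepaRG cells treated 48 h in duplicate with an eight-point series (highest 100 uM) had HSPA1A mRNA quantified by TaqMan qRT-PCR. Activity was fitted in both directions using 0.5% DMSO as baseline.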

[9] = read-out: Hypoxia-inducible factor 1-alpha (Homo sapiens) (UniProt Q16665); test: LTEA_HepaRG_HIF1A: Life Technologies and Expression Analysis (LTEA) Assay for Hypoxia-inducible factor 1 (HIF1A) Trancription factor using HepaRG (AID 2283503);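 further: HIF1A transcript by TaqMan qRT-PCR normalized to ACTB GAPDH and POLR2A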
Method in brief: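 Gain- or loss-of-signal HIF1A mRNA changes are fitted against a DMSO baseline. HepaRG cultures receive eight concentrations, highest 100 uM, for 48 h in serum-free induction medium with 0.5% DMSO.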

[10] = read-out: 3-Hydroxy-3-Methylglutaryl-CoA Synthase 2 (HMGCS2), HMGCS2 (gene 3158); test: LTEA_HepaRG_HMGCS2: Life Technologies and Expression Analysis (LTEA) Assay for 3-Hydroxy-3-Methylglutaryl-CoA Synthase 2 (HMGCS2) using HepaRG (AID 2283504)
Method in brief: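 qRT-PCR read-out of HMGCS2 transcript, normalised to three housekeeping genes, in HepaRG cells after 48 h chemical exposure. Eight-point curves from 100 uM, half-log dilutions, 0.5% DMSO vehicle; gain or loss fitted relative to DMSO baseline.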

HGF (gene 3082) = test: LTEA_HepaRG_HGF: Life Technologies and Expression Analysis (LTEA) Assay for Hepatocyte Growth Facto (HGF) using HepaRG (AID 2283505)
Method in brief: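 HepaRG, 48 h dosing, 8-pt half-log series from 100 uM in 0.5% DMSO, duplicates. Readout: TaqMan qRT-PCR of HGF mRNA, housekeeping-normalized; bidirectional curve fit vs DMSO baseline.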

[11] = read-out: Insulin Like Growth Factor 1 (IGF1), IGF1 (gene 3479); test: LTEA_HepaRG_IGF1: Life Technologies and Expression Analysis (LTEA) Assay for Insulin Like Growth Factor 1 (IGF1) using HepaRG (AID 2283506)
Method in brief: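 Endpoint: IGF1 mRNA change by qRT-PCR, housekeeping-normalized, fitted bidirectionally relative to 0.5% DMSO vehicle. Human HepaRG cells were treated 48 h in serum-free induction medium, eight half-log concentrations topping at 100 uM.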

[12] = read-out: Intercellular Adhesion Molecule 1 (ICAM1), ICAM1 (gene 3383); test: LTEA_HepaRG_ICAM1: Life Technologies and Expression Analysis (LTEA) Assay for Intercellular Adhesion Molecule 1 (ICAM1) using HepaRG (AID 2283507)
Method in brief: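 HepaRG, 48 h exposure, 8-pt half-log series from 100 uM, 0.5% DMSO vehicle, duplicates. Readout: TaqMan qRT-PCR mRNA, housekeeping-normalized (ACTB/GAPDH/POLR2A). Bidirectional curve fit vs DMSO baseline.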

[13] = read-out: Insulin-like growth factor-binding protein 1 (IGFBP1), IGFBP1 (gene 3484); test: LTEA_HepaRG_IGFBP1: Life Technologies and Expression Analysis (LTEA) Assay for Insulin-like growth factor-binding protein 1 (IGFBP1) using HepaRG (AID 2283508)
Method in brief: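 qRT-PCR mRNA read-out (TaqMan, Fluidigm array), normalised to three housekeeping genes; HepaRG cells, 48 h exposure, 8-pt half-log series from 100 uM, 0.5% DMSO vehicle; bidirectional curve fit vs DMSO baseline.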

[14] = read-out: Interleukin 6 (IL6), IL6 (gene 3569); test: LTEA_HepaRG_IL6: Life Technologies and Expression Analysis (LTEA) Assay for Interleukin 6 (IL6) using HepaRG (AID 2283509)
Method in brief: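 Transcript levels, normalized to three housekeeping genes, were quantified by qRT-PCR after 48 h chemical treatment of HepaRG cells. Eight-point half-log series from 100 uM in 0.5% DMSO, duplicates. Fitted both directions against DMSO baseline.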

[15] = read-out: Interleukin 6 Receptor (IL6R), IL6R (gene 3570); test: LTEA_HepaRG_IL6R: Life Technologies and Expression Analysis (LTEA) Assay for Interleukin 6 Receptor (IL6R) using HepaRG (AID 2283510);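 on AC50: differentiated human HepaRG liver cells in serum-free induction medium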
Method in brief: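 In this HepaRG screen, test chemicals act on cells for 48 h at up to 100 uM (eight half-log points, duplicate wells). IL6R expression is quantified by qRT-PCR after normalization to ACTB, GAPDH and POLR2A, with DMSO as baseline.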

[16] = read-out: Keratin 19 (KRT19), KRT19 (gene 3880); test: LTEA_HepaRG_KRT19: Life Technologies and Expression Analysis (LTEA) Assay for Keratin 19 (KRT19) using HepaRG (AID 2283512)
Method in brief: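 HepaRG, 48 h chemical exposure, 8-pt half-log CRC from 100 uM, 0.5% DMSO vehicle, duplicates. Readout: TaqMan qRT-PCR of KRT19 mRNA, housekeeping-normalized (ACTB/GAPDH/POLR2A). Bidirectional fit vs DMSO baseline.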

Measured: AC50

Sequence of Hypoxia-inducible factor 1-alpha (Homo sapiens) (Q16665 whole entry, looked up): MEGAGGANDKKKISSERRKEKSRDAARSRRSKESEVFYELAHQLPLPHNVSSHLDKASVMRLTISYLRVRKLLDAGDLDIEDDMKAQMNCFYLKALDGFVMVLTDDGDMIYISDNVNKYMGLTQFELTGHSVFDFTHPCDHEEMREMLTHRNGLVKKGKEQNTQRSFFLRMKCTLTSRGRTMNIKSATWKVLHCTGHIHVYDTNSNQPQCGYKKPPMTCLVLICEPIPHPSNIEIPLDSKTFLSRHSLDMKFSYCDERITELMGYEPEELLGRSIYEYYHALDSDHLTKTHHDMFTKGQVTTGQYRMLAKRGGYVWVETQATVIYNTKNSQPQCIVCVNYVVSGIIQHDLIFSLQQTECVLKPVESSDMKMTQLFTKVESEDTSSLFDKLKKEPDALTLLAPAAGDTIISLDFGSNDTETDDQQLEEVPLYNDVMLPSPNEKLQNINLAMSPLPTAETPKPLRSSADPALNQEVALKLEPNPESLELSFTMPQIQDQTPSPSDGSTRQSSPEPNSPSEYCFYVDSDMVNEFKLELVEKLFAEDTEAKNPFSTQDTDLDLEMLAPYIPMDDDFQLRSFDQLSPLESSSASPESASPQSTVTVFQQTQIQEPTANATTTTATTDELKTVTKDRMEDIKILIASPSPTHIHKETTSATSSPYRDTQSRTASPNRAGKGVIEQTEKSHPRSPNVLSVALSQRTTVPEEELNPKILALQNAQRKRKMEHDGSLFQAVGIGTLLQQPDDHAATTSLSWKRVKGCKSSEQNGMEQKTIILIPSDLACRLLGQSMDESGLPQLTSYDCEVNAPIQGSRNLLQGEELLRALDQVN

C[C@H]1[C@H](c2ccc(Cl)cc2)SC(=O)N1C(=O)NC1CCCCC1
inactive: CYP3A5 (gene 1577) | [7] | [8] | [9] | HGF (gene 3082) | [15]
active: [1] 55.8 µM | [2] 47.1 µM | [3] 78.9 µM | [4] 79.3 µM | [5] 67.4 µM | [6] 72.9 µM | [10] 38.2 µM | [11] 40.1 µM | [12] 81.3 µM | [13] 75.4 µM | [14] 77.7 µM

CC1(c2ccc(Oc3ccccc3)cc2)OC(=O)N(Nc2ccccc2)C1=O (configuration not stated)
active: CYP3A5 (gene 1577) 90.2 µM | [1] 18.7 µM | [2] 9.55 µM | [3] 12.3 µM | [4] 24.5 µM | [6] 12.3 µM | [7] 50.2 µM | [8] 80.5 µM | [11] 8.33 µM | [12] 13.3 µM | [13] 13.4 µM | [14] 21.1 µM | [16] 2.79 µM
inactive: [5] | [9] | HGF (gene 3082)

CCCN(CCOc1c(Cl)cc(Cl)cc1Cl)C(=O)n1ccnc1
active: [1] 32.9 µM | [2] 27.7 µM | [3] 33.2 µM | [4] 31.8 µM | [5] 12.4 µM | [6] 13 µM | [7] 78 µM | [11] 24.4 µM | [12] 50 µM | [13] 24.4 µM | [14] 36.5 µM
inactive: CYP3A5 (gene 1577) | [8] | [9] | HGF (gene 3082)

O=C1c2ccccc2C(=O)N1SC(Cl)(Cl)Cl
not listed: [10] | [15]
inactive: all other assays above

N#Cc1c(Cl)c(Cl)c(Cl)c(C#N)c1Cl
active: [1] 77.7 µM | [4] 34 µM | [8] 17.3 µM | [13] 3.27 µM | [16] 12.7 µM
not listed: [2] | [10] | [15]
inactive: all other assays above

CC(C)OC(=O)Nc1cccc(Cl)c1
not listed: [10] | [15] | [16]
inactive: all other assays above

CNC(=O)/C=C(\C)OP(=O)(OC)OC
not listed: [10] | [15] | [16]
inactive: all other assays above

N#CN
not listed: [10] | [15]
inactive: all other assays above

CCCN(CCC)c1c([N+](=O)[O-])cc(C(F)(F)F)cc1[N+](=O)[O-]
not listed: [10] | [16]
inactive: all other assays above

CC[C@H](C)[C@H]1O[C@]2(C=C[C@@H]1C)C[C@@H]1C[C@@H](C/C=C(\C)[C@@H](O[C@H]3C[C@H](OC)[C@@H](O[C@H]4C[C@H](OC)[C@@H](O)[C@H](C)O4)[C@H](C)O3)[C@@H](C)/C=C/C=C3\CO[C@@H]4[C@H](O)C(C)=C[C@@H](C(=O)O1)[C@]34O)O2 (tested in a mixture with another compound)
inactive: [6] | HGF (gene 3082)
active: CYP3A5 (gene 1577) 6 µM | [1] 8.68 µM | [2] 10.2 µM | [3] 15 µM | [4] 7.88 µM | [5] 7.09 µM | [7] 9.57 µM | [8] 44.2 µM | [9] 19 µM | [11] 16 µM | [12] 13.6 µM | [13] 11.6 µM | [14] 18.6 µM | [15] 13.9 µM

O=[N+]([O-])c1c(Cl)c(Cl)c(Cl)c(Cl)c1Cl
active: [1] 50 µM | [11] 50 µM | [14] 9.92 µM
not listed: [10] | [15] | [16]
inactive: all other assays above

O=[N+]([O-])/N=C1\NCCN1Cc1ccc(Cl)nc1
active: [1] 36 µM | [3] 34.1 µM | [4] 39.9 µM | [5] 24.6 µM | [8] 25 µM | [11] 23 µM
not listed: [10] | [15] | [16]
inactive: all other assays above
